A short description of assay [1]: optical density shifts of acrAB sulA E. coli – strain DRC41, OD650, 48 h, E. coli filamentation inducer project, primary screen (AID 1152).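 Further: E. coli MC1000 strain DRC41 lacking acrAB efflux pump and sulA.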 To be noted: higher = more signal, called active from +8 up or from −8 down.
Assay [2] in a line: probe aLefty1 binding on compound microarray – biochemical, small-molecule microarray, 635/667 nm fluorescence, primary screen (AID 1153).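 Further: score merges spot fluorescence with signal-to-noise ratio from the scanned slide images.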 To be noted: higher = more signal.
Assay [3] can be described thus: plasmodial surface anion channel blockers, osmotic lysis – cell-based, P. falciparum Indochina, OD700, 1 h, primary screen (AID 1154). To be noted: P. falciparum Indochina infected RBC osmotic lysis, higher = more signal, called active from +8 up or from −8 down.
Assay [4] is described as follows: plasmodial surface anion channel blockers, osmotic lysis – cell-based, P. falciparum Indochina, OD700, 2 h, primary screen (AID 1155).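 Further: lysis reports solute entry through the parasite surface anion channel PSAC.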 To be noted: P. falciparum Indochina infected erythrocytes, higher = more signal, called active from +8 up or from −8 down.
A short description of assay [5]: changes in parasitized red cell lysis, either direction – P. falciparum Indochina, OD700, 3 h, PSAC antagonist project, primary screen (AID 1156). To be noted: P. falciparum-infected erythrocytes, osmotic lysis, higher = more signal, called active from +8 up or from −8 down.
The nature of assay [6]: plasmodial surface anion channel blockers, osmotic lysis – cell-based, P. falciparum Indochina, OD700, 18 h, primary screen (AID 1157). To be noted: P. falciparum Indochina infected erythrocytes, osmotic lysis OD700, 18 h; higher = more signal, called active from +8 up or from −8 down.
Assay [7] is described as follows: S6 kinase pathway phospho-S6 level changes – cell-based, A549, cytoblot, luminescence, serum-stimulated, primary screen (AID 1158).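 Further: serum-stimulated A549 lung adenocarcinoma cells; signal is phosphorylated S6 detected by cytoblot immunostaining with HRP secondary.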 To be noted: 5 h, higher = more signal.
The target of assay [8] is NADPH oxidase 2 (Homo sapiens) (UniProt P04839). The assay is described as follows: compounds shifting NOX2 Amplex Red fluorescence – cell-based, HEK293-NOX2, PMA-stimulated, NOX inhibitor project, primary screen (AID 1159). Further: test concentration not given here. To be noted: 45 min, higher = more signal, called active from +8 up or from −8 down.
Assay [9] deals with NADPH oxidase 4 (Homo sapiens) (UniProt Q9NPH5). The assay is described as follows: compounds shifting NOX4 Amplex Red fluorescence – cell-based, HEK293-NOX4, tetracycline-induced, NOX inhibitor project, primary screen (AID 1160). To be noted: HEK293-NOX4, Amplex Red H2O2 fluorescence, 45 min; higher = more signal, called active from +8 up or from −8 down.
The target in assay [10] is NADPH oxidase 5 (Homo sapiens) (UniProt Q96PH1). The assay is described as follows: compounds shifting NOX5 Amplex Red fluorescence – cell-based, HEK293-NOX5, NOX inhibitor project, primary screen (AID 1161). To be noted: HEK293-NOX5, ionomycin, 45 min, higher = more signal.
The nature of assay [11]: compound effects on lung adenocarcinoma cell viability – A549, calcein-AM fluorescence, 48 h, basal, profiling panel (AID 1162). Further: test concentration not given here. To be noted: higher = more signal.
Assay [12] in a line: compound effects on differentiated 3T3-L1 adipocyte viability – cell-based, 3T3-L1 adipocytes, calcein-AM fluorescence, 48 h, basal, profiling panel (AID 1163). Further: test concentration not given here. To be noted: 3T3-L1 adipocytes viability, higher = more signal.
Assay [13] can be described thus: compound effects on hepatocellular carcinoma cell viability – HepG2, calcein-AM fluorescence, 48 h, basal, profiling panel (AID 1164). Further: test concentration not given here. To be noted: higher = more signal.
Assay [14] can be described thus: compound effects on multiple myeloma cell viability – MM1S, calcein-AM fluorescence, 48 h, basal, profiling panel (AID 1165).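 Further: viability of MM1S multiple myeloma cells under basal unstimulated conditions; test concentration not given here.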 To be noted: higher = more signal.
Assay [15] in a line: calcein-AM signal in unstimulated myeloma cells – cell-based, calcein-AM fluorescence, 48 h, PK04 Diversity Set, profiling panel (AID 1166).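 Further: cells grown under basal conditions without added stimulus; test concentration not given here.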 To be noted: RPMI8226 myeloma viability, higher = more signal.
The nature of assay [16]: JC-1 mitochondrial signal, unstimulated HepG2 cells – cell-based, JC-1 fluorescence, 24 h, 100 nL compound, profiling panel (AID 1167). Further: test concentration not given here. To be noted: HepG2 mitochondrial potential, higher = more signal.
Assay [17] can be described thus: JC-1 mitochondrial signal, unstimulated adipocytes – cell-based, JC-1 fluorescence, 3T3-L1 adipocytes, 24 h, 100 nL compound, profiling panel (AID 1168). Further: test concentration not given here. To be noted: JC-1 mitochondrial fluorescence, higher = more signal, called active from +8 up or from −8 down.
Assay [18] is described as follows: JC-1 mitochondrial signal, unstimulated myeloma cells – cell-based, JC-1 fluorescence, RPMI8226, 24 h, 100 nL compound, profiling panel (AID 1169). Further: test concentration not given here. To be noted: JC-1 mitochondrial potential fluorescence, higher = more signal.
A short description of assay [19]: JC-1 mitochondrial signal, unstimulated MM1S myeloma – cell-based, JC-1 fluorescence, 24 h, 100 nL compound, profiling panel (AID 1170). Further: test concentration not given here. To be noted: MM1S mitochondrial potential, higher = more signal.
Assay [20] is described as follows: resazurin metabolic signal in A549 cells – cell-based, resazurin fluorescence, 24 h, PK04 Diversity Set, profiling panel (AID 1171). Further: test concentration not given here. To be noted: A549 viability, higher = more signal, called active from +8 up or from −8 down.

Here are results for five compounds from PubChem BioAssay.

Calls of active or inactive are those of the source.

NADPH oxidase 2 (Homo sapiens), sequence (P04839 whole entry, looked up): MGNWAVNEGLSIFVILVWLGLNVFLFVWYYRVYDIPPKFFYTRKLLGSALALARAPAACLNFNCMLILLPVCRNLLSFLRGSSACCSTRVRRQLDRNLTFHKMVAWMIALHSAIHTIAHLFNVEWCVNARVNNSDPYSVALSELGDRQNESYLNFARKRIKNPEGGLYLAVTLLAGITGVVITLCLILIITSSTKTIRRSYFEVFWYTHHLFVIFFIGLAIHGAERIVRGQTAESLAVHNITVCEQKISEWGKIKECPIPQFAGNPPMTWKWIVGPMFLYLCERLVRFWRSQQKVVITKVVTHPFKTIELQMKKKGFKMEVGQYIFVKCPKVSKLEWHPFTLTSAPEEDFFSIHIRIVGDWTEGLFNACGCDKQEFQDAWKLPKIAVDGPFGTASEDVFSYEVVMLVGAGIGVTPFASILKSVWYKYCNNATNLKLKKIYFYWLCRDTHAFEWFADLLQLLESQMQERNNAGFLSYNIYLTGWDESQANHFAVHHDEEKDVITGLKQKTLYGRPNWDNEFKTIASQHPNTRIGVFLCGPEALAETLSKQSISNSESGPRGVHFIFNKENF
NADPH oxidase 4 (Homo sapiens), sequence (Q9NPH5 whole entry, looked up): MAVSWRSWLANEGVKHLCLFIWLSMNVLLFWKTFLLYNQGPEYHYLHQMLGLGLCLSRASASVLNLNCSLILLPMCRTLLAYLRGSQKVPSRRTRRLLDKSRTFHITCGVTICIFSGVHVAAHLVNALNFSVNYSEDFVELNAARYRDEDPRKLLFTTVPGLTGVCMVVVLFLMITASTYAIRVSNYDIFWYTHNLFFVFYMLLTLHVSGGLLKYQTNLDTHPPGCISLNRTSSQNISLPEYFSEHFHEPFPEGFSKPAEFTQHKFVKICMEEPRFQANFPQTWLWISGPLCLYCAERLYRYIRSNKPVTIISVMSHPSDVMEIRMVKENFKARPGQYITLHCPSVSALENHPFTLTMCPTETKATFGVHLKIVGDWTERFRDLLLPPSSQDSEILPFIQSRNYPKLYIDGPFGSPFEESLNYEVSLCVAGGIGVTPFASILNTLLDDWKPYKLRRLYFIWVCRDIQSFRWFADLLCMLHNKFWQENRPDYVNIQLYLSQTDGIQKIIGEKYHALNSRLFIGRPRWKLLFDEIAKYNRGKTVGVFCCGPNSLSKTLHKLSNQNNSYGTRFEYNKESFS
NADPH oxidase 5 (Homo sapiens), sequence (Q96PH1 whole entry, looked up): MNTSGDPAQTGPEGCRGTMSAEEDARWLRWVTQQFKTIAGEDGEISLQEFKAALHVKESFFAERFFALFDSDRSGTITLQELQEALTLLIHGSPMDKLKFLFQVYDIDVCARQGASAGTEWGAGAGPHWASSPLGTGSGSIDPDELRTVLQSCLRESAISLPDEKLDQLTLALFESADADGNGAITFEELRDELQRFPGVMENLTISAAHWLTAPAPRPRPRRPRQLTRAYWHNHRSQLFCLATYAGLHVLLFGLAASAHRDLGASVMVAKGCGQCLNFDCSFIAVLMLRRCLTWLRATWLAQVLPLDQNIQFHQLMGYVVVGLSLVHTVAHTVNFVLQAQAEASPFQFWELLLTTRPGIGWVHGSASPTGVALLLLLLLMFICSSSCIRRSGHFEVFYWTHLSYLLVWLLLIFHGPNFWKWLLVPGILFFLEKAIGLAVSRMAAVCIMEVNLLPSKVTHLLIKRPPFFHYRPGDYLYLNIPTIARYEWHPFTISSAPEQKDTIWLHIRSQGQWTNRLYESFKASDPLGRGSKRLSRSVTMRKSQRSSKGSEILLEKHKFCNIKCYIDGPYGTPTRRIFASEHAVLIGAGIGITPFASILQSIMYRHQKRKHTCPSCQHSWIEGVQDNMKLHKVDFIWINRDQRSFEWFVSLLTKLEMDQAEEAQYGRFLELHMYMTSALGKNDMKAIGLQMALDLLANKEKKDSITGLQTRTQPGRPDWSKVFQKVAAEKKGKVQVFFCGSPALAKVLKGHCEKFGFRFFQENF

Turning to `C=CCN1Cc2ccccc2C[C@@]2(N=C(c3ccc(OCCCO)cc3)O[C@H]2c2ccccc2)C1=O`, the z-score in assay [1] is 0.404 (inactive); in [3], 28.1 (active); in assay [4] it was 23.6 (active); in assay [5] it was 2.55 (inactive); in assay [6], 5.74 (inactive); in assay [7] it was 0.624. Besides, the z-score in assay [8] is -5.76 (inactive); in [9] it was -0.323 (inactive); in assay [10] it was -3.72; in [11], -1.46; in assay [12] it was 0.906; in assay [13], -1.05. Besides, the z-score in assay [14] is -3.52; in [15], -3.95; in [16], 0.166; in assay [17], 1.4 (inactive); in assay [18] it was -1.03; in assay [19], -2.48. Also, in [20], the z-score is -3.12 (inactive). Moreover, the composite z-score in assay [2] turned out to be 0.57.
For `CC(C)CN1C(=O)[C@@]2(c3ccc([N+](=O)[O-])cc3)CC(=O)N(CC34CC5CC(CC(C5)C3)C4)[C@@H]2c2ccc(CO)cc21`, the z-score is 0.193 (inactive) in assay [1]; 1.17 (inactive) in assay [3]; -0.377 (inactive) in [4]; 0.0846 (inactive) in [5]; -1.17 (inactive) in assay [6]; 2.01 in assay [7]. The z-score was -0.187 (inactive) in assay [8]; -0.981 (inactive) in [9]; -0.986 in assay [10]; -0.181 in [11]; 1.04 in assay [12]; -0.744 in assay [13]. The z-score was -0.0484 in assay [14]; -0.544 in assay [15]; -0.849 in assay [16]; -0.316 (inactive) in assay [17]; 0.833 in [18]; -2.29 in assay [19]. The z-score in assay [20] was -0.186 (inactive). Also, in assay [2], the composite z-score is 0.129.
For the compound `COc1cc2c(cc1OC)CN(C(=O)[C@@H]1[C@H]3C(=O)O[C@H](c4ccccc4)[C@H](c4ccccc4)N3[C@H](c3ccccc3OCCO)[C@@]13C(=O)Nc1ccc(C#CC4(O)CCCCCC4)cc13)CC2`, the z-score in assay [1] is 2.01 (inactive); in assay [3], 3.46 (inactive); in assay [4], 2.47 (inactive); in assay [5], 1.26 (inactive); in assay [6] it was 2.21 (inactive); in assay [7] it was 0.454. Moreover, the z-score is 1.73 (inactive) in assay [8]; 0.934 (inactive) in assay [9]; 2.25 in assay [10]; 0.74 in [11]; -0.277 in assay [12]; 0.711 in assay [13]. For the same compound, the z-score is -0.292 in assay [14]; -1.88 in assay [15]; -0.612 in assay [16]; 1.3 (inactive) in [17]; -0.792 in assay [18]; -1.31 in assay [19]. In assay [20], the z-score is -0.373 (inactive). Further, the composite z-score in [2] is -0.2.
On to `COCCOC(=O)N1C(=O)[C@@]2(c3cc(C#CC4(O)CCCCCC4)ccc31)[C@H](c1ccccc1OCCO)N1[C@H](c3ccccc3)[C@H](c3ccccc3)OC(=O)[C@H]1[C@@H]2C(N)=O`, for which the z-score in assay [1] was -0.552 (inactive); in assay [3], 4.08 (inactive); in assay [4], 1.76 (inactive); in assay [5], -0.971 (inactive); in [6], 0.76 (inactive); in [7], -0.255. The z-score was 1.8 (inactive) in [8]; -0.551 (inactive) in assay [9]; -0.269 in assay [10]; -2.37 in assay [11]; 0.943 in [12]; -4.78 in assay [13]. For the same compound, the z-score in [14] was -3.43; in assay [15], -4.62; in assay [16] it was -2.3; in [17], 1.8 (inactive); in [18], -1.14; in assay [19] it was -1.88. Besides, the z-score in [20] is -2.94 (inactive). Moreover, the composite z-score in assay [2] is -0.0046.
Consider `COc1ccc([Si](C)(C)[C@@H]2[C@@H](CCO)O[C@]3(C(=O)N(Cc4cccc(N5C(=O)c6cccc7cccc5c67)c4)c4ccccc43)[C@H]2C)cc1`, for which the z-score was -0.21 (inactive) in [1]; 3.33 (inactive) in [3]; 3.66 (inactive) in assay [4]; -0.0486 (inactive) in assay [5]; 2.34 (inactive) in [6]; 0.0181 in [7]. The z-score is 0.498 (inactive) in assay [8]; 0.86 (inactive) in assay [9]; 2.42 in assay [10]; -1.03 in assay [11]; 0.421 in assay [12]; -3.42 in [13]. Moreover, the z-score in assay [14] was -1.32; in assay [15], -4.25; in assay [16] it was -0.543; in [17], 0.145 (inactive); in assay [18], -1.05; in assay [19], -1.77. For the same compound, the z-score in [20] is -2.26 (inactive). Moreover, the composite z-score in assay [2] stood at 0.0449.
